# Test results taken from the supplement of paper PMC4022240.
# ± gives the standard deviation.
# T1: HaloTag-ATRX ADD domain (163-292)
# T1 chain: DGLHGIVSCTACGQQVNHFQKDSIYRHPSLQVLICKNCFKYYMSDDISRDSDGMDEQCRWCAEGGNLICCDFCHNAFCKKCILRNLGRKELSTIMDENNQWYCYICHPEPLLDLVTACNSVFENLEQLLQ
# Legend:
# Experiment in all cases: peptide microarray binding signal (635 nm), min-max normalized on array (fraction of array maximum); higher = stronger binding
# Conditions in all cases: peptide region: H2B 17-29
# [1] = target: T1, HaloTag-ATRX ADD domain (163-292)
# Method: (§1)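 Histone 13-mer peptides were synthesized as cellulose conjugates with a C-terminal 20-atom PEG linker and printed in triplicate on nitrocellulose. The sequence given is the unmodified backbone; PTMs (Kme1/2/3, Kac, Sph/Tph, Rme/Rme2a/Rme2s, Rcit) are listed in the label and the 'peptide modifications' condition. Slides were probed at 4 °C for 1 h with biotin-labelled (HQ)5-HaloTag reader fusions (ATRX-ADD, ING2-PHD) then streptavidin-Alexa647, or with rabbit histone antibodies then anti-rabbit Alexa647. The mean 635 nm signal of the triplicate spots was scaled 0-1 between the lowest and highest values on each array.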
# [2] = target: HaloTag-ING2 PHD (mouse Ing2 200-280)
# Method: as §1
# [3] = target: anti-H3K4me3 antibody ab8580
# Method: as §1
# [4] = target: anti-H3K9me3 antibody ab8898
# Method: as §1
# [5] = peptide modifications: H2BK20ac H2BK27ac, binder concentration: 1:2,000 dilution
# [6] = peptide modifications: H2BK20ac H2BK27ac, binder concentration: 1:10,000 dilution
# [7] = peptide modifications: H2BK20ac H2BK23ac H2BK28ac, binder concentration: 1:2,000 dilution
# [8] = peptide modifications: H2BK20ac H2BK23ac H2BK28ac, binder concentration: 1:10,000 dilution
# [9] = peptide modifications: H2BK20ac H2BK23ac H2BK27ac, binder concentration: 1:2,000 dilution
# [10] = peptide modifications: H2BK20ac H2BK23ac H2BK27ac, binder concentration: 1:10,000 dilution
# [11] = peptide modifications: H2BK23ac H2BK24ac, binder concentration: 1:2,000 dilution
# [12] = peptide modifications: H2BK23ac H2BK24ac, binder concentration: 1:10,000 dilution
# [13] = peptide modifications: H2BK20ac H2BK23ac, binder concentration: 50 nM
# [14] = peptide modifications: H2BK20ac H2BK23ac, binder concentration: 500 nM
# [15] = peptide modifications: H2BK20ac H2BK23ac, binder concentration: 10 nM
# [16] = peptide modifications: H2BK20ac H2BK23ac, binder concentration: 100 nM
# [17] = peptide modifications: H2BK20ac H2BK23ac, binder concentration: 1:2,000 dilution
# [18] = peptide modifications: H2BK20ac H2BK23ac, binder concentration: 1:10,000 dilution
# [19] = peptide modifications: H2BK23ac H2BK24ac H2BK27ac, binder concentration: 1:2,000 dilution
# [20] = peptide modifications: H2BK23ac H2BK24ac H2BK27ac, binder concentration: 1:10,000 dilution
# [21] = peptide modifications: H2BK20ac H2BK24ac H2BK27ac, binder concentration: 1:2,000 dilution
# [22] = peptide modifications: H2BK20ac H2BK24ac H2BK27ac, binder concentration: 1:10,000 dilution
# [23] = binder concentration: 1:2,000 dilution
# [24] = binder concentration: 1:10,000 dilution
# [25] = peptide modifications: H2BK20ac H2BK23ac H2BK24ac H2BK27ac H2BK28ac, binder concentration: 1:2,000 dilution
# [26] = peptide modifications: H2BK20ac H2BK23ac H2BK24ac H2BK27ac H2BK28ac, binder concentration: 1:10,000 dilution
binder,measurement,setting,value
AVTKAQKKDGKKR [H2B 17-29 A V T Kac A Q K K D G Kac K R],peptide microarray binding signal,"[1]; peptide modifications: H2BK20ac H2BK27ac, binder concentration: 50 nM",0.00332 ± 9.9e-05
same,peptide microarray binding signal,"[1]; peptide modifications: H2BK20ac H2BK27ac, binder concentration: 500 nM",0.00976 ± 0.00025
same,peptide microarray binding signal,"[2]; peptide modifications: H2BK20ac H2BK27ac, binder concentration: 10 nM",0.00573 ± 0.0013
same,peptide microarray binding signal,"[2]; peptide modifications: H2BK20ac H2BK27ac, binder concentration: 100 nM",0.00397 ± 0.00018
same,peptide microarray binding signal,[3]; [5],0.00349 ± 0.00028
same,peptide microarray binding signal,[3]; [6],0.000856 ± 8.9e-06
same,peptide microarray binding signal,[4]; [5],0.000755 ± 1.7e-05
same,peptide microarray binding signal,[4]; [6],0.000461 ± 8.7e-06
AVTKAQKKDGKKR [H2B 17-29 A V T Kac A Q Kac K D G K Kac R],peptide microarray binding signal,"[1]; peptide modifications: H2BK20ac H2BK23ac H2BK28ac, binder concentration: 50 nM",0.00429 ± 0.00027
same,peptide microarray binding signal,"[1]; peptide modifications: H2BK20ac H2BK23ac H2BK28ac, binder concentration: 500 nM",0.00667 ± 0.00058
same,peptide microarray binding signal,"[2]; peptide modifications: H2BK20ac H2BK23ac H2BK28ac, binder concentration: 10 nM",0.0115 ± 0.00023
same,peptide microarray binding signal,"[2]; peptide modifications: H2BK20ac H2BK23ac H2BK28ac, binder concentration: 100 nM",0.0129 ± 0.0013
same,peptide microarray binding signal,[3]; [7],0.00221 ± 0.00083
same,peptide microarray binding signal,[3]; [8],0.00097 ± 9.9e-06
same,peptide microarray binding signal,[4]; [7],0.000634 ± 2e-05
same,peptide microarray binding signal,[4]; [8],0.00104 ± 4.3e-05
AVTKAQKKDGKKR [H2B 17-29 A V T Kac A Q Kac K D G Kac K R],peptide microarray binding signal,"[1]; peptide modifications: H2BK20ac H2BK23ac H2BK27ac, binder concentration: 50 nM",0.00646 ± 0.00075
same,peptide microarray binding signal,"[1]; peptide modifications: H2BK20ac H2BK23ac H2BK27ac, binder concentration: 500 nM",0.00214 ± 0.00028
same,peptide microarray binding signal,"[2]; peptide modifications: H2BK20ac H2BK23ac H2BK27ac, binder concentration: 10 nM",0.00585 ± 0.00024
same,peptide microarray binding signal,"[2]; peptide modifications: H2BK20ac H2BK23ac H2BK27ac, binder concentration: 100 nM",0.000992 ± 4.7e-05
same,peptide microarray binding signal,[3]; [9],0.000189 ± 5.4e-06
same,peptide microarray binding signal,[3]; [10],0.0016 ± 0.00014
same,peptide microarray binding signal,[4]; [9],0.000664 ± 5.2e-05
same,peptide microarray binding signal,[4]; [10],0.001211 ± 1.2e-05
AVTKAQKKDGKKR [H2B 17-29 A V T K A Q Kac Kac D G K K R],peptide microarray binding signal,"[1]; peptide modifications: H2BK23ac H2BK24ac, binder concentration: 50 nM",0.00605 ± 0.00096
same,peptide microarray binding signal,"[1]; peptide modifications: H2BK23ac H2BK24ac, binder concentration: 500 nM",0.00486 ± 0.0017
same,peptide microarray binding signal,"[2]; peptide modifications: H2BK23ac H2BK24ac, binder concentration: 10 nM",0.00543 ± 0.00017
same,peptide microarray binding signal,"[2]; peptide modifications: H2BK23ac H2BK24ac, binder concentration: 100 nM",0.00347 ± 0.00023
same,peptide microarray binding signal,[3]; [11],0.000566 ± 8.2e-05
same,peptide microarray binding signal,[3]; [12],0.00257 ± 0.00026
same,peptide microarray binding signal,[4]; [11],0.000951 ± 7.5e-05
same,peptide microarray binding signal,[4]; [12],0.00115 ± 4.1e-05
AVTKAQKKDGKKR [H2B 17-29 A V T Kac A Q K Kac D G K K R],peptide microarray binding signal,[1]; [13],0.00342 ± 3.7e-05
same,peptide microarray binding signal,[1]; [14],0.00562 ± 0.00013
same,peptide microarray binding signal,[2]; [15],0.00651 ± 0.00014
same,peptide microarray binding signal,[2]; [16],0.00468 ± 0.0004
same,peptide microarray binding signal,[3]; [17],0.00213 ± 0.0003
same,peptide microarray binding signal,[3]; [18],0.000685 ± 1.5e-05
same,peptide microarray binding signal,[4]; [17],0.000544 ± 1.7e-05
same,peptide microarray binding signal,[4]; [18],0.000865 ± 9e-06
AVTKAQKKDGKKR [H2B 17-29 A V T K A Q Kac Kac D G Kac K R],peptide microarray binding signal,"[1]; peptide modifications: H2BK23ac H2BK24ac H2BK27ac, binder concentration: 50 nM",0.00329 ± 7.2e-05
same,peptide microarray binding signal,"[1]; peptide modifications: H2BK23ac H2BK24ac H2BK27ac, binder concentration: 500 nM",0.00362 ± 0.00012
same,peptide microarray binding signal,"[2]; peptide modifications: H2BK23ac H2BK24ac H2BK27ac, binder concentration: 10 nM",0.00406 ± 5.6e-05
same,peptide microarray binding signal,"[2]; peptide modifications: H2BK23ac H2BK24ac H2BK27ac, binder concentration: 100 nM",0.004039 ± 3.4e-05
same,peptide microarray binding signal,[3]; [19],0.00068 ± 1.9e-05
same,peptide microarray binding signal,[3]; [20],0.0012 ± 5.2e-05
same,peptide microarray binding signal,[4]; [19],0.000453 ± 1.3e-05
same,peptide microarray binding signal,[4]; [20],0.000519 ± 5.6e-06
AVTKAQKKDGKKR [H2B 17-29 A V T Kac A Q K Kac D G Kac K R],peptide microarray binding signal,"[1]; peptide modifications: H2BK20ac H2BK24ac H2BK27ac, binder concentration: 50 nM",0.00335 ± 0.0001
same,peptide microarray binding signal,"[1]; peptide modifications: H2BK20ac H2BK24ac H2BK27ac, binder concentration: 500 nM",0.00514 ± 0.00021
same,peptide microarray binding signal,"[2]; peptide modifications: H2BK20ac H2BK24ac H2BK27ac, binder concentration: 10 nM",0.0031 ± 0.00013
same,peptide microarray binding signal,"[2]; peptide modifications: H2BK20ac H2BK24ac H2BK27ac, binder concentration: 100 nM",0.00255 ± 0.00012
same,peptide microarray binding signal,[3]; [21],0.00289 ± 0.00021
same,peptide microarray binding signal,[3]; [22],0.00143 ± 2.4e-05
same,peptide microarray binding signal,[4]; [21],0.000649 ± 5.6e-05
same,peptide microarray binding signal,[4]; [22],0.0011 ± 1.1e-05
AVTKAQKKDGKKR [H2B 17-29 A V T K A Q K K D G K K R],peptide microarray binding signal,[1]; binder concentration: 50 nM,0.00972 ± 0.00026
same,peptide microarray binding signal,[1]; binder concentration: 500 nM,0.0111 ± 0.00017
same,peptide microarray binding signal,[2]; binder concentration: 10 nM,0.0152 ± 0.0002
same,peptide microarray binding signal,[2]; binder concentration: 100 nM,0.00666 ± 0.00025
same,peptide microarray binding signal,[3]; [23],0.0021 ± 7.2e-05
same,peptide microarray binding signal,[3]; [24],0.00428 ± 3.3e-05
same,peptide microarray binding signal,[4]; [23],0.00118 ± 1.6e-05
same,peptide microarray binding signal,[4]; [24],0.00421 ± 8.6e-05
AVTKAQKKDGKKR [H2B 17-29 A V T Kac A Q Kac Kac D G Kac Kac R],peptide microarray binding signal,"[1]; peptide modifications: H2BK20ac H2BK23ac H2BK24ac H2BK27ac H2BK28ac, binder concentration: 50 nM",0.00442 ± 0.00034
same,peptide microarray binding signal,"[1]; peptide modifications: H2BK20ac H2BK23ac H2BK24ac H2BK27ac H2BK28ac, binder concentration: 500 nM",0.01 ± 0.0008
same,peptide microarray binding signal,"[2]; peptide modifications: H2BK20ac H2BK23ac H2BK24ac H2BK27ac H2BK28ac, binder concentration: 10 nM",0.00871 ± 0.00071
same,peptide microarray binding signal,"[2]; peptide modifications: H2BK20ac H2BK23ac H2BK24ac H2BK27ac H2BK28ac, binder concentration: 100 nM",0.0154 ± 0.0025
same,peptide microarray binding signal,[3]; [25],0.00208 ± 0.00036
same,peptide microarray binding signal,[3]; [26],0.00257 ± 0.0004
same,peptide microarray binding signal,[4]; [25],0.000936 ± 3.8e-05
same,peptide microarray binding signal,[4]; [26],0.00236 ± 0.00011
AVTKAQKKDGKKR [H2B 17-29 A V T Kac A Q Kac K D G K K R],peptide microarray binding signal,[1]; [13],0.00492 ± 0.00049
same,peptide microarray binding signal,[1]; [14],0.002 ± 0.0004
same,peptide microarray binding signal,[2]; [15],0.00477 ± 0.00013
same,peptide microarray binding signal,[2]; [16],0.00333 ± 0.00048
same,peptide microarray binding signal,[3]; [17],0.000321 ± 3.2e-05
same,peptide microarray binding signal,[3]; [18],0.00097 ± 7e-05
same,peptide microarray binding signal,[4]; [17],0.000408 ± 6.9e-06
same,peptide microarray binding signal,[4]; [18],0.000634 ± 1.2e-05
